# Measurements reported in PubChem BioAssay (NCI).
# About 79,000 compounds went through this panel and 15% of them were active in at least one assay; those are over-represented in the sample as a whole. Active and inactive are the calls of the source. No stated cut-off is given here; in the data, active means growth inhibition above about 70%; inactive means the rest.
# Assay: NCI Yeast Anticancer Drug Screen. Data for the sgs1 mgt1 strain (AID 161);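 further: 0% = growth of cultures given vehicle only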
# Conditions: S. cerevisiae sgs1 mgt1 strain, at 50.0 µM, hits give high values
# Outline: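 Yeast cells carrying a defined DNA-repair defect were exposed to test compounds. Growth inhibition was measured relative to vehicle-treated controls.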
row,Compound,growth inhibition
1,O=C(O)COCC(=O)O,-11.4% (inactive)
2,CCCCC1(CC)COC(CCC)OC1 (stereo not given),12.7% (inactive)
3,CCCCC/C=N/Nc1nc(C)cc(=O)[nH]1,-8.95% (inactive)
4,NC(=O)c1ccc(N=C(N)N=C(N)N)cc1,-20% (inactive)
5,O=C(Nc1ccccc1)OCCc1ccccc1,27.4% (inactive)
6,CC1(C)N=C(N)N=C(N)N1c1ccc(Cl)cc1,0.4% (inactive)
7,CC(=O)Nc1cccc(NC(C)=O)n1,1.25% (inactive)
8,c1ncc2[nH]cnc2n1,-11.6% (inactive)
9,S=C1CCCCCN1,42.6% (inactive)
10,O=C(NCCNC(=O)c1ccc(Cl)cc1Cl)c1ccc(Cl)cc1Cl,-4% (inactive)
11,Cc1nc2ccccc2c2nnc(SCC(=O)N(Cc3ccccc3)c3ccccc3)n12,-28.1% (inactive)
12,C=C1CC/C=C(\C)C(=O)C[C@@H]2[C@@H]1CC2(C)C,20.2% (inactive)
13,Cc1ccc(C)n1-c1ccsc1C(=O)NNC(=O)CCl,2.25% (inactive)
14,Nc1ccc(N)c([N+](=O)[O-])c1,-27.3% (inactive)
15,CC(=Nc1ccccc1)C1=C(O)C(Cc2cccc(F)c2)NC1=O (stereo not given),13.6% (inactive)
16,CC(=O)OC(C(=O)O)c1ccccc1 (stereo not given),0.25% (inactive)
17,COC(=O)c1[nH]c(=O)c(C#N)c(C(=O)OC)c1C(=O)c1ccccc1,10.5% (inactive)
18,N#Cc1ccc(NC(=O)Nc2cccc(C#N)c2)cc1,-9.75% (inactive)
19,Cc1cc2nc(CO)[nH]c2cc1C,-24.2% (inactive)

# Assay: NCI Yeast Anticancer Drug Screen. Data for the cln2 rad14 strain (AID 165);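 further: 0% = growth equal to vehicle treated cultures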
# Conditions: S. cerevisiae cln2 rad14 strain, at 50.0 µM, hits give high values
# Outline: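 Growth inhibition, relative to vehicle-treated controls, is the read-out. The test organism is a yeast strain with defined genetic alterations, cln2 rad14.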
row,Compound,growth inhibition
1,O=[N+]([O-])c1ccc(/C=C/C=C/c2ccccc2)c(Cl)c1,-45.1% (inactive)
2,O=c1[nH]n(-c2ccccc2)c(=O)cc1Cl,-0.3% (inactive)
3,Nc1nc(N)c2cc(S(=O)(=O)c3cccc(C(F)(F)F)c3)ccc2n1,11.2% (inactive)
4,COc1cc(/C=C(\C#N)C(=O)c2ccccc2)ccc1OCc1ccccc1,1.25% (inactive)
5,CC1(C)/C(=C\CO)C2CCC1C2 (stereo not given),-4.95% (inactive)
6,COc1cc2c(cc1O)CC[C@@H]1C2CC[C@@]2(C)C1CC[C@@H]2O (stereo not given in full),-26.6% (inactive)
7,Cc1ccc(N)cc1[N+](=O)[O-],18.2% (inactive)
8,CCCNc1ccc(C2=NCCCN2)cc1,7.25% (inactive)
9,Cc1cc(OCCO)cc(C)c1Cl,2.35% (inactive)
10,O=C(O)C(c1ccccc1)C(O)c1ccccc1 (stereo not given),-26.1% (inactive)
11,COC(=O)/C=C\C(=O)OC,-5.65% (inactive)
12,N#CSc1cc(S(N)(=O)=O)ccc1N,-5.35% (inactive)
13,O=[N+]([O-])c1ccc(N=Nc2ccccc2)cc1,21.2% (inactive)
14,CCCC(=O)Nc1ccc2c(c1)CN1C(=O)c3ccccc3C1=N2,5.15% (inactive)
15,Nc1nc(OCc2ccccc2)c2[nH]cnc2n1,-29.2% (inactive)
16,CC1(C)S(=O)(=O)OCCOS1(=O)=O,-20.5% (inactive)
17,CC1CC(O)C2C3(C)CCCC2(COC3=O)C12CCC1(CCOC1=O)O2 (stereo not given),25.9% (inactive)
18,CN(C)Cc1cc(C(C)(C)CC(C)(C)C)ccc1O,-43.9% (inactive)
19,CC(=O)OCC1=CC2OC(=O)C3=COC(OC4OC(CO)C(O)C(O)C4O)C1C32 (stereo not given),13.4% (inactive)

row,Compound,growth inhibition
1,O=C(O)COCC(=O)O,-53.2% (inactive)
2,CCCCC1(CC)COC(CCC)OC1 (stereo not given),-22.6% (inactive)
3,CCCCC/C=N/Nc1nc(C)cc(=O)[nH]1,15.7% (inactive)
4,NC(=O)c1ccc(N=C(N)N=C(N)N)cc1,-36.2% (inactive)
5,O=C(Nc1ccccc1)OCCc1ccccc1,42.9% (inactive)
6,CC1(C)N=C(N)N=C(N)N1c1ccc(Cl)cc1,-20.2% (inactive)
7,CC(=O)Nc1cccc(NC(C)=O)n1,-5% (inactive)
8,c1ncc2[nH]cnc2n1,-69.2% (inactive)
9,S=C1CCCCCN1,9.95% (inactive)
10,O=C(NCCNC(=O)c1ccc(Cl)cc1Cl)c1ccc(Cl)cc1Cl,-42.2% (inactive)
11,Cc1nc2ccccc2c2nnc(SCC(=O)N(Cc3ccccc3)c3ccccc3)n12,8.25% (inactive)
12,C=C1CC/C=C(\C)C(=O)C[C@@H]2[C@@H]1CC2(C)C,18.6% (inactive)
13,Cc1ccc(C)n1-c1ccsc1C(=O)NNC(=O)CCl,22.9% (inactive)
14,Nc1ccc(N)c([N+](=O)[O-])c1,-39% (inactive)
15,CC(=Nc1ccccc1)C1=C(O)C(Cc2cccc(F)c2)NC1=O (stereo not given),2.3% (inactive)
16,CC(=O)OC(C(=O)O)c1ccccc1 (stereo not given),13.8% (inactive)
17,COC(=O)c1[nH]c(=O)c(C#N)c(C(=O)OC)c1C(=O)c1ccccc1,19.2% (inactive)
18,N#Cc1ccc(NC(=O)Nc2cccc(C#N)c2)cc1,-15.1% (inactive)
19,Cc1cc2nc(CO)[nH]c2cc1C,7.55% (inactive)

# Assay: NCI Yeast Anticancer Drug Screen. Data for the bub3 strain (AID 167)
# Conditions: S. cerevisiae bub3 mutant strain, at 50.0 µM, hits give high values
# Outline: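 Readout: yeast growth inhibition, expressed relative to vehicle-only wells. The test organism is a mutant strain from a panel with lesions in DNA repair or checkpoint genes.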
row,Compound,growth inhibition
1,O=[N+]([O-])c1ccc(/C=C/C=C/c2ccccc2)c(Cl)c1,-4.85% (inactive)
2,O=c1[nH]n(-c2ccccc2)c(=O)cc1Cl,3.55% (inactive)
3,Nc1nc(N)c2cc(S(=O)(=O)c3cccc(C(F)(F)F)c3)ccc2n1,-15.4% (inactive)
4,COc1cc(/C=C(\C#N)C(=O)c2ccccc2)ccc1OCc1ccccc1,-26.7% (inactive)
5,CC1(C)/C(=C\CO)C2CCC1C2 (stereo not given),-2.65% (inactive)
6,COc1cc2c(cc1O)CC[C@@H]1C2CC[C@@]2(C)C1CC[C@@H]2O (stereo not given in full),-13.8% (inactive)
7,Cc1ccc(N)cc1[N+](=O)[O-],15.4% (inactive)
8,CCCNc1ccc(C2=NCCCN2)cc1,17.5% (inactive)
9,Cc1cc(OCCO)cc(C)c1Cl,-10.5% (inactive)
10,O=C(O)C(c1ccccc1)C(O)c1ccccc1 (stereo not given),-30.4% (inactive)
11,COC(=O)/C=C\C(=O)OC,-10.3% (inactive)
12,N#CSc1cc(S(N)(=O)=O)ccc1N,-1% (inactive)
13,O=[N+]([O-])c1ccc(N=Nc2ccccc2)cc1,-5.2% (inactive)
14,CCCC(=O)Nc1ccc2c(c1)CN1C(=O)c3ccccc3C1=N2,-1.65% (inactive)
15,Nc1nc(OCc2ccccc2)c2[nH]cnc2n1,-30.9% (inactive)
16,CC1(C)S(=O)(=O)OCCOS1(=O)=O,7.35% (inactive)
17,CC1CC(O)C2C3(C)CCCC2(COC3=O)C12CCC1(CCOC1=O)O2 (stereo not given),8.35% (inactive)
18,CN(C)Cc1cc(C(C)(C)CC(C)(C)C)ccc1O,17.1% (inactive)
19,CC(=O)OCC1=CC2OC(=O)C3=COC(OC4OC(CO)C(O)C(O)C4O)C1C32 (stereo not given),16.6% (inactive)

row,Compound,growth inhibition
1,O=C(O)COCC(=O)O,5.85% (inactive)
2,CCCCC1(CC)COC(CCC)OC1 (stereo not given),-12.2% (inactive)
3,CCCCC/C=N/Nc1nc(C)cc(=O)[nH]1,-2.9% (inactive)
4,NC(=O)c1ccc(N=C(N)N=C(N)N)cc1,-11.8% (inactive)
5,O=C(Nc1ccccc1)OCCc1ccccc1,37.6% (inactive)
6,CC1(C)N=C(N)N=C(N)N1c1ccc(Cl)cc1,3.85% (inactive)
7,CC(=O)Nc1cccc(NC(C)=O)n1,7.8% (inactive)
8,c1ncc2[nH]cnc2n1,8.15% (inactive)
9,S=C1CCCCCN1,30.4% (inactive)
10,O=C(NCCNC(=O)c1ccc(Cl)cc1Cl)c1ccc(Cl)cc1Cl,-1.25% (inactive)
11,Cc1nc2ccccc2c2nnc(SCC(=O)N(Cc3ccccc3)c3ccccc3)n12,-3.9% (inactive)
12,C=C1CC/C=C(\C)C(=O)C[C@@H]2[C@@H]1CC2(C)C,15.3% (inactive)
13,Cc1ccc(C)n1-c1ccsc1C(=O)NNC(=O)CCl,-14.5% (inactive)
14,Nc1ccc(N)c([N+](=O)[O-])c1,-14.8% (inactive)
15,CC(=Nc1ccccc1)C1=C(O)C(Cc2cccc(F)c2)NC1=O (stereo not given),-2.5% (inactive)
16,CC(=O)OC(C(=O)O)c1ccccc1 (stereo not given),-8% (inactive)
17,COC(=O)c1[nH]c(=O)c(C#N)c(C(=O)OC)c1C(=O)c1ccccc1,-25.1% (inactive)
18,N#Cc1ccc(NC(=O)Nc2cccc(C#N)c2)cc1,-0.3% (inactive)
19,Cc1cc2nc(CO)[nH]c2cc1C,-5.65% (inactive)
